# Several values for one entry are separate records, joined by “and”; a condition that tells them apart may be missing. Equal entries are not always repeated. Inconclusive results are not listed. A structure can be active in one record and inactive in another. Activity calls are given as the source filed them. Calls come from the whole dose curve; as a rule, active = well fitted cell-killing curve with a large enough effect in the repeat runs; inconclusive = weak or mixed curves; inactive = flat fitted curve, though single readings scatter.
# Test: qHTS RealTime-Glo MT Cell Viability Assay in HepG2 cells - 24 hour (AID 1224867); note: nearly all actives have a fitted effect of over 50% in size
# Conditions: RealTime-Glo luminescence; series mostly up to 76.8 µM; activity change, negative = cytotoxicity: at the top concentration
# From the text: U.S. Tox21 Program National Center for Advancing Translational Sciences [NCATS] NIH Chemical Genomics Center [NCGC] U.S. Environmental Protection Agency [EPA] National Institutes of Environmental Health Sciences [NIEHS] National Toxicology Program [NTP] U.S. Food and Drug Administration [FDA] Tox21 Assay Overview: Measure of cell viability is critical in the cell-base assay. Analysis of cell viability is necessary for the characterization of cell responses to cytotoxic drugs and environmental stress. A RealTime-Glo MT Cell Viability Assay to monitor cell viability in real time of continues cell culture during 40 hours of compound treatment was used to screen Tox21 10K library compounds in HepG2 cells. The RealTime-Glo MT Cell Viability Assay is a nonlytic, homogeneous, bioluminescent method to measure cell viability in real time using a simple, plate-based method. The assay involves adding NanoLuc luciferase and a cell-permeant prosubstrate to cells in culture. Viable cells reduce the proprietary prosubstrate to generate a substrate for NanoLuc luciferase. This substrate diffuses from cells into the surrounding culture medium, where it is rapidly used by the NanoLuc Enzyme to produce a luminescent signal. The signal correlates with the number of viable cells, making the assay well suited for cytotoxicity studies.
# Tox21 Assay Protocol Summary: The mixture of HepG2 cell suspension and reagents were dispensed at 600cells/6 ul/well in 1536-well tissue culture treated black solid bottom plates using a Multidrop dispenser. After the assay plates were incubated at a 37 C/5% CO2 incubator for 5 hours, 23 nL of compounds dissolved in DMSO, positive and negative controls was transferred to the assay plate by a pintool work station. The plates were incubated at 37 C for 40 hours. The luminescence intensity were measured at 0h, 8h, 16h, 24h, 32h and 40h time points using ViewLux plate reader during compound treatment.
# % is set by controls: 0 for no effect and ±100 for the full control effect; potency is the fitted concentration of half-maximal effect.
SMILES,"activity change, negative = cytotoxicity",Potency
CCCCCCC1CCOC1=O (stereo not given),2.11% (inactive),
CCOC(=O)Nc1cccc(OC(=O)Nc2ccccc2)c1,1.42% (inactive),
CC[C@@H](CO)NC(=O)[C@@H]1C=C2c3cccc4c3c(cn4C)C[C@H]2N(C)C1,1.16% [at 35.3 µM] (inactive),
CC(=NC#N)N(C)Cc1ccc(Cl)nc1,1.25% (inactive),
COC(=O)c1ccc(CBr)cc1,0.0461% (inactive),
NCCOS(=O)(=O)O,0.905% (inactive),
[P]#[In],1.04% (inactive),
CC[C@@H](CO)NC(=O)[C@@H]1C=C2c3cccc4[nH]cc(c34)C[C@H]2N(C)C1,0.307% [at 35.3 µM] (inactive),
CON(C)C(=O)Nc1ccc(Br)cc1,2.23% (inactive),
CCOC(=O)CC(SP(=S)(OC)OC)C(=O)OCC (stereo not given),-0.276% [at 35.3 µM] (inactive),
BrCCc1ccccc1,-1.02% (inactive),
CCN[C@@H](C)Cc1ccccc1,0.962% (inactive),
CC(C)C(C)(N)C#N (stereo not given),-1.69% (inactive),
NC1(c2ccccc2)CCCCC1,-2.78% (inactive),
CN1COCN(Cc2cnc(Cl)s2)/C1=N\[N+](=O)[O-],1.51% (inactive),
C/C=C/CC#N,1.08% (inactive),
C=CCCC#N,3.13% (inactive),
CCOC1Oc2ccc(OS(C)(=O)=O)cc2C1(C)C (stereo not given),0.285% (inactive),
O=C(NC(O)C(Cl)(Cl)Cl)NC(O)C(Cl)(Cl)Cl (stereo not given),1.91% [at 35.3 µM] (inactive),
CC(C)c1ccc(O)cc1,0.84% (inactive),

SMILES,"activity change, negative = cytotoxicity",Potency
CC(Cl)(Cl)Cl,3.08% (inactive),
c1ccc2c(c1)CCNC2,-1.96% (inactive),
COc1cc(CCN)cc(OC)c1OC,-0.186% (inactive),
CCOC(=O)NC(C)(C)Cc1ccc(Cl)cc1,-1.7% [at 35.3 µM] (inactive),
CCCOC(=O)Cc1ccc(OCC(=O)N(CC)CC)c(OC)c1,-0.49% [at 35.3 µM] (inactive),
CCCC(C)(COC(N)=O)COC(N)=O,-0.235% (inactive),
CCN(CC)C1CCCCC1,0.43% (inactive),
CN(CCO)CCO,-4.32% (inactive),
O=C1C2CC=CCC2C(=O)N1SC(Cl)(Cl)Cl (stereo not given),,inactive and 24.1 µM (active)
CCN(CC)CCOC(=O)C(O)(c1ccccc1)c1ccccc1,3.98% [at 35.3 µM] (inactive),
CCOC(=O)c1ncn2c1CN(C)C(=O)c1c(I)cccc1-2,-0.332% [at 35.3 µM] (inactive),
CON(C)C(=O)Nc1ccc(Br)c(Cl)c1,-0.847% (inactive),
CN(C)C1CCCCC1,0.662% (inactive),
COc1ccc(CN2CCNCC2)c(OC)c1OC,1.21% [at 35.3 µM] (inactive),
N[C@@H]1C[C@H]1c1ccccc1,0.786% [at 35.3 µM] (inactive),
C=C(Cl)CCl,-0.264% (inactive),
CCN(CCO)CCn1c(Cc2ccccc2)nc2c1c(=O)n(C)c(=O)n2C,3.14% [at 35.3 µM] (inactive),
CCOP(=S)(OCC)SCCl,-0.766% (inactive),
COC(=O)c1ccccc1CS(=O)(=O)NC(=O)Nc1nc(OC)cc(OC)n1,1.03% (inactive),
CN(C)C(=O)Oc1cc(OC(=O)N(C)C)cc(C(O)CNC(C)(C)C)c1 (stereo not given),0.552% [at 35.3 µM] (inactive),

# From PubChem BioAssay (Tox21)
